HCV inh = blocks hepatitis C virus; Huh7.5.1 HCVcc-Cre infection, luciferase reporter, 44 h; Potency, µM (doses to about 41.8 µM), most hits filed as inhibitors; hit rate 3.4% among 340,000; active = well fitted inhibition curve with a large enough effect; inconclusive = small, poorly fitted or top-dose-only effect, or another doubt; inactive = no such curve, though single readings can be large or run the other way
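1,000 cells/well; 4 h culture; + compound; + HCVcc-Cre (~0.5 moi); 44 h; luciferase substrate, RT 15 min; read 15 sec.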
Lassa entry inh = inhibitors of Lassa virus binding or cell entry | Potency, µM (series often up to 37.9 µM), actives largely listed as inhibitors | AID 540256 | Lassa virus pseudotype entry inhibition, cell reporter | hit rate 1.2% among 300,000; calls by dose curve; tested in HEK293 cells; note: nearly all actives have a fitted effect of over 50% in size
MARV entry inh = blocks Marburg virus binding to or entry into cells; Marburg virus pseudotyped entry inhibition, cell reporter; Potency, µM (highest dose often 37.8 µM), actives largely listed as inhibitors; hit rate 1.8% among 300,000; AID 540276; calls by dose curve; tested in HEK293 cells
FMDV inh = blocks foot and mouth disease virus | hit rate 1.2% among 410,000 | FMDV antiviral cell-based qHTS | AID 1159524 | Potency, µM (titrated, usually from 57.9 µM), usual class: inhibitors; calls by dose curve; tested in HEK293T cells; note: read-out not given here; nearly all actives have a fitted effect of over 45% in size
HCMV inh = blocks human cytomegalovirus replication | hit rate 4.5% among 410,000 | AID 1259415 | activity change, negative = inhibition, % at 57.5 µM | HFF cells, HCMV-luciferase reporter, 72 h; hits give low values; in the data active = activity change below about -60%; inconclusive = no clear call, values can overlap the other calls; inactive = above about -39%
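Cell-based, HFFs, 1000 cells/well, 16 h 37C; cpds in DMSO + HCMV-luc, MOI 1 PFU/cell; 72 h 37C; OneGlo luminescence after 5 min RT; norm. to buffer vs Salinomycin 10uM.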
SARS PLP yeast = blocks SARS-CoV papain-like protease in a yeast assay. S. cerevisiae expressing SARS-CoV PLpro, growth rescue. Potency, µM (series often up to 32.9 µM), hits mostly activators. hit rate 0.19% among 330,000. AID 485353; calls by dose curve; note: nearly all actives have a fitted effect of over 55% in size
Each line names hits and unclear results; the compound was inactive in the other large screens. Shown are actives, neighbours in structure and some others; about 8% of the full set was active somewhere.

COc1cc(CNn2c(C)n[nH]c2=S)cc(Br)c1OCc1ccc(F)cc1	HCV inh inconclusive, Lassa entry inh inconclusive, HCMV inh inconclusive
Cc1occc1-c1nc(-c2ccccn2)no1	HCV inh inconclusive, Lassa entry inh inconclusive, MARV entry inh 11µM
Cc1c(C(=O)NCC2(N3CCOCC3)CCCCCC2)cnn1-c1nccc(-c2ccccc2F)n1	none (no result: HCV inh, Lassa entry inh, MARV entry inh, HCMV inh, SARS PLP yeast)
CN=C1S/C(=C\c2ccc(Cl)cc2)C(=O)N1C	HCV inh 11µM
Cc1ccc(CNC(=O)Cc2ccc(-n3c(=O)[nH]c4ccsc4c3=O)cc2)cc1	Lassa entry inh inconclusive, HCMV inh -62
CCC(C)(C)c1ccc(OCCCC[n+]2cccc(C)c2C)c(C(C)(C)CC)c1	HCV inh 18µM, FMDV inh inconclusive, HCMV inh -97 (no result: Lassa entry inh, MARV entry inh)
O=C(CSc1nncc2ccccc12)N1CCCCC1	HCMV inh -64
CC(=O)N1CCc2cc(CNC(=O)Nc3ccccc3C(F)(F)F)ccc21	none (no result: HCV inh, MARV entry inh, SARS PLP yeast)
O=C1CC(c2ccccc2)CC2=C1C(c1ccccn1)Nc1ccccc1N2 (stereo unspecified)	none (no result: FMDV inh)
CCOC(=O)C1=C(CC)Nc2ccccc2N=C1NC(=O)Nc1ccc(Cl)c(Cl)c1	HCV inh inconclusive, Lassa entry inh inconclusive, MARV entry inh inconclusive, HCMV inh -98
COc1ccc(-n2cccc2/C=C/[N+](=O)[O-])cc1	HCV inh inconclusive, Lassa entry inh inconclusive, MARV entry inh inconclusive, FMDV inh 28µM, HCMV inh -102
CS(=O)(=O)c1nc(-c2ccc(F)cc2)cc(C(F)(F)F)n1	HCV inh 6.3µM, Lassa entry inh inconclusive, MARV entry inh inconclusive, FMDV inh 28µM, HCMV inh -99
COc1ccccc1NC(=O)c1cc2c(C)nn(-c3ccccc3)c2s1	MARV entry inh inconclusive (no result: HCV inh, SARS PLP yeast)
CCOc1ccc(C(=O)Nc2cccc(-c3nc4cccnc4o3)c2)cc1Cl	HCV inh 11µM, Lassa entry inh 26µM (no result: HCMV inh)
COc1cc(-c2cnc3ccccc3c2)cc2c1OCCN(S(=O)(=O)C[C@]13CC[C@H](CC1=O)C3(C)C)C2	none (no result: HCV inh, Lassa entry inh, MARV entry inh, HCMV inh, SARS PLP yeast)
Brc1cc(Br)c2ncnc(N3CCCCC3)c2c1	HCV inh inconclusive, FMDV inh inconclusive, HCMV inh -104
Cc1ccc(CS(=O)(=O)Cc2ccc(C(=O)NCc3cccs3)o2)cc1	Lassa entry inh inconclusive, MARV entry inh inconclusive, HCMV inh -89
COCCN1C(=O)C2=C(C1=O)C1N(C)c3ccccc3[C@@]13C[C@@H](CO)N(C(C)=O)C3=N2 (stereo partly specified)	none (no result: HCV inh, Lassa entry inh, FMDV inh, HCMV inh, SARS PLP yeast)
COc1ccc2[nH]c3c(=O)n(CCCCC(=O)NCCC(C)C)c(=S)[nH]c3c2c1	none
NCCC(=O)N1c2ccccc2Sc2ccc(Cl)cc21	HCV inh inconclusive (no result: Lassa entry inh, MARV entry inh)
Cc1cc(Cl)ccc1NC(=O)CCS(=O)(=O)c1ccc2c(c1)CC(C)N2C(=O)C1CC1 (stereo unspecified)	HCMV inh -65 (no result: HCV inh, MARV entry inh, SARS PLP yeast)
Cc1cc(Nc2ccccc2)c2c([N+](=O)[O-])cc(C)c(C)c2n1	HCV inh inconclusive, MARV entry inh inconclusive, HCMV inh -81.0
COc1ccccc1CCNC(=O)C1CCN(c2nnc(-n3cccc3CNc3ccc(C)cc3)s2)CC1	FMDV inh inconclusive (no result: HCV inh, Lassa entry inh, SARS PLP yeast)
CN(c1cccc(Cl)c1)S(=O)(=O)c1cccc(C(=O)Nc2ccc3c(c2)CCC3)c1	HCV inh 6.3µM, Lassa entry inh inconclusive, MARV entry inh 2.2µM, HCMV inh -87
Cc1cccc(C)c1NS(=O)(=O)c1ccc(NC(=O)c2ccc(Cl)c([N+](=O)[O-])c2)cc1	HCV inh 7.1µM, HCMV inh -66
O=C(CCOc1ccccc1)N(Cc1cccnc1)c1nc2c(F)cccc2s1	none (no result: HCV inh, MARV entry inh, SARS PLP yeast)
Cc1c(Cl)cccc1NC(=O)Nc1ccn(C)n1	Lassa entry inh inconclusive, MARV entry inh inconclusive
CCC(=O)N1c2ccccc2CC1C(=O)NCCc1ccccc1 (stereo unspecified)	none (no result: HCV inh, MARV entry inh, SARS PLP yeast)
O=C(CSc1ncn[nH]1)Nc1ccc([N+](=O)[O-])cc1Br	Lassa entry inh inconclusive, MARV entry inh inconclusive, HCMV inh -65
CC(=O)c1cccc(-c2ccnc3c2CC(C(=O)NCc2ccccc2)O3)c1 (stereo unspecified)	HCMV inh -86 (no result: HCV inh, Lassa entry inh, MARV entry inh, SARS PLP yeast)
FC(F)(F)c1cccc(-c2nc3nc(Cl)c(Cl)nc3[nH]2)c1	HCV inh 11µM (no result: Lassa entry inh, MARV entry inh, HCMV inh)
